Test results taken from PubChem BioAssay (NCI).
The panel holds about 79,000 compounds, 15% with a hit somewhere; the sample as a whole holds those more often. Active and inactive are the calls of the source. No stated cut-off is given here; in the data, active means growth inhibition above about 70%; inactive means the rest. Where a SMILES comes first, the peptide text is derived from it. [ ]: non-standard residue; d: D form. The star is where a group is joined. ξ: configuration not given here. ξV = CC(C)C(N)C(=O)O; ClAc = O=C(CCl)*

Assay: NCI Yeast Anticancer Drug Screen. Data for the cln2 rad14 strain (AID 165);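 further: 0% = growth equal to vehicle treated cultures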
Conditions: S. cerevisiae cln2 rad14 strain, at 50.0 µM, active compounds read high
Method in brief: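 Yeast carrying cln2 and rad14 alterations (cell cycle control and DNA damage repair) were exposed to compounds. Growth inhibition was measured against vehicle-treated controls.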

SMILES	growth inhibition
CCn1c2c(c3ccccc3c1=O)C(=O)c1ccccc1-2	12.8% (inactive)
CCCCCC(O)(CCCCC)CCCCCCCCC1=C(O)c2ccccc2C(=O)C1=O	5.75% (inactive)
COc1ccc2nc(NC(=O)/C(C#N)=C/c3ccccc3)sc2c1	-3.3% (inactive)
Cc1ccc(/C=N/Nc2ccccn2)s1	11.4% (inactive)

Assay: NCI Yeast Anticancer Drug Screen. Data for the bub3 strain (AID 167)
Conditions: S. cerevisiae bub3 mutant strain, at 50.0 µM, active compounds read high
Method in brief: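 In this screen, a yeast mutant lacking normal mitotic checkpoint function is challenged with compound. Relative growth versus vehicle gives the inhibition value.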

SMILES	growth inhibition
CC(C)(C)c1cc(C2COC(=O)COCCOCC(=O)OCCOCCO2)cc(C(C)(C)C)c1O (stereo not given)	-23.3% (inactive)
Cc1nc(-[n+]2nc(-c3ccccc3)nn2-c2ccccc2)sc1C	-26.8% (inactive)
COc1cc2c(cc1-c1coc3cc(O)ccc3c1=O)OCO2	-14.3% (inactive)
O=C(/C=C(\[O-])c1ccccc1)CCCCCCC(=O)/C=C(\[O-])c1ccccc1.O=C(/C=C(\[O-])c1ccccc1)CCCCCCC(=O)/C=C(\[O-])c1ccccc1.O=C(/C=C(\[O-])c1ccccc1)CCCCCCC(=O)/C=C(\[O-])c1ccccc1.[La+3].[La+3]	12.3% (inactive)
CCn1c2c(c3ccccc3c1=O)C(=O)c1ccccc1-2	-3.85% (inactive)
CC1=C2NCN(C)N=C2C(C#N)(C#N)C1(C#N)C#N	-12.2% (inactive)
CCCCCC(O)(CCCCC)CCCCCCCCC1=C(O)c2ccccc2C(=O)C1=O	1% (inactive)
CCOC(=O)c1cc(C)nc2c1c(=O)n(-c1ccccc1)c(=O)n2CCCCN1CCN(c2ncccn2)CC1	-16.9% (inactive)
C=CCNC1=C2C[C@@H](C)C[C@@H](OC)[C@@H](OC(=O)CCCN)[C@H](C)/C=C(\C)[C@@H](OC(N)=O)[C@H](OC)/C=C\C=C(/C)C(=O)NC(=CC1=O)C2=O	20.6% (inactive)
Cc1ccc(/C=C2/N=C(N/N=C\c3ccccc3)NC2=O)cc1	-9.1% (inactive)
O=C(/C=C/c1ccccc1)Nc1ccccc1	7.05% (inactive)
COc1ccc2nc(NC(=O)/C(C#N)=C/c3ccccc3)sc2c1	-8.95% (inactive)
C[C@@H]1C[C@](O)([C@@H](C)Cl)C(=O)O[C@@H]2CCN3CC=C(COC(=O)[C@]1(C)O)[C@H]23	5.7% (inactive)
CC(C)Cc1ccc(C(C)C(=O)O)cc1 (stereo not given)	-26.1% (inactive)
Cc1ccc(/C=N/Nc2ccccn2)s1	-11.2% (inactive)

Assay: NCI Yeast Anticancer Drug Screen. Data for the mlh1 rad18 strain (AID 175)
Conditions: S. cerevisiae mlh1 rad18 strain growth inhibition; at 50.0 µM; active compounds read high
Method in brief: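 Growth inhibition of the yeast strain was measured after compound exposure and expressed relative to vehicle-treated controls. The strain carries defined defects in DNA damage repair.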

SMILES	growth inhibition
CC(C)(C)c1cc(C2COC(=O)COCCOCC(=O)OCCOCCO2)cc(C(C)(C)C)c1O (stereo not given)	-60.5% (inactive)
Cc1nc(-[n+]2nc(-c3ccccc3)nn2-c2ccccc2)sc1C	7.4% (inactive)
COc1cc2c(cc1-c1coc3cc(O)ccc3c1=O)OCO2	-42.6% (inactive)
O=C(/C=C(\[O-])c1ccccc1)CCCCCCC(=O)/C=C(\[O-])c1ccccc1.O=C(/C=C(\[O-])c1ccccc1)CCCCCCC(=O)/C=C(\[O-])c1ccccc1.O=C(/C=C(\[O-])c1ccccc1)CCCCCCC(=O)/C=C(\[O-])c1ccccc1.[La+3].[La+3]	-10.1% (inactive)
CN(C)c1ccc(C2=C([O-])C(=C3C=CC(=[N+](C)C)C=C3)C2=O)cc1	-5.55% (inactive)
O=C1OC(c2ccccc2)=N/C1=C/c1cccs1	-24.8% (inactive)
CCn1c2c(c3ccccc3c1=O)C(=O)c1ccccc1-2	-49.4% (inactive)
CC1=C2NCN(C)N=C2C(C#N)(C#N)C1(C#N)C#N	-13.1% (inactive)
CCCCCC(O)(CCCCC)CCCCCCCCC1=C(O)c2ccccc2C(=O)C1=O	-79.2% (inactive)
O=C1NC(C2CC3C=CC2C3)Nc2ccccc21 (stereo not given)	2.7% (inactive)
O=C1CCC2CN3CCc4c([nH]c5ccccc45)C3CC2C1 (stereo not given)	32.7% (inactive)
Nc1ccccc1SC1CC(=O)N(c2ccccc2Cl)C1=O (stereo not given)	-6.5% (inactive)
C(=C/c1ccc(/C=C/c2ccccc2)cc1)/c1ccccc1	-26.8% (inactive)
Nc1ccc(I)cc1Cl	24.4% (inactive)
S=C(NNc1ccccc1)NC1CCCCC1	-8.6% (inactive)
CC(C)C(C(=O)c1ccccc1)c1ccccc1 (stereo not given)	-3.55% (inactive)
CCOC(=O)c1cc(C)nc2c1c(=O)n(-c1ccccc1)c(=O)n2CCCCN1CCN(c2ncccn2)CC1	-38.5% (inactive)
CC(C)C(NC(=O)CNC(=O)CCl)C(=O)O (stereo not given) (ClAc-Gly-[ξV]-OH)	4.1% (inactive)

SMILES	growth inhibition
COc1cc(C2N(c3ccccc3)CCN2c2ccccc2)cc(OC)c1OC	43.1% (inactive)
Cc1ccc(CNc2cccc([N+](=O)[O-])c2)cc1	1.8% (inactive)
O=C(N/N=C/c1ccc2c(c1)CCC2)c1cc2ccccc2cc1O	7.2% (inactive)
CCCCCCCCCCCCCCCCOc1ccc(C(=O)NN)cc1N	-14.6% (inactive)
C=CCNC1=C2C[C@@H](C)C[C@@H](OC)[C@@H](OC(=O)CCCN)[C@H](C)/C=C(\C)[C@@H](OC(N)=O)[C@H](OC)/C=C\C=C(/C)C(=O)NC(=CC1=O)C2=O	4.6% (inactive)
COc1cc(/C=N/NC(=O)c2ccncc2)cc(OC)c1OC	-16.5% (inactive)
COC(=O)C1=CCCC2CN3CCc4c([nH]c5ccccc45)C3CC12 (stereo not given)	18% (inactive)
O=C(/C=C/c1ccccc1)Nc1ccccc1	35.6% (inactive)
COc1ccc2nc(NC(=O)/C(C#N)=C/c3ccccc3)sc2c1	-5.7% (inactive)
CC(=O)NCc1cc(CNC(C)=O)c(C)cc1C	-23.6% (inactive)
C[C@@H]1C[C@](O)([C@@H](C)Cl)C(=O)O[C@@H]2CCN3CC=C(COC(=O)[C@]1(C)O)[C@H]23	-30.6% (inactive)
O=c1oc(-c2cccc([N+](=O)[O-])c2)nc2ccccc12	4.8% (inactive)
CCN(CC)C(C(=O)Nc1ccccc1)C(=O)Nc1ccccc1	-4.9% (inactive)
COc1ccc(/C=C(\C#N)c2ccc(C)cc2)cc1OC	38.1% (inactive)
CC(C)Cc1ccc(C(C)C(=O)O)cc1 (stereo not given)	3.25% (inactive)
CCOC(=O)C(C)Oc1ccccc1[N+](=O)[O-] (stereo not given)	-15.8% (inactive)
Cc1ccc(/C=N/Nc2ccccn2)s1	0.7% (inactive)
CS(=O)(=O)c1ccc(NN)c([N+](=O)[O-])c1 (tested in a mixture with another compound)	-39.1% (inactive)
